Our source for the composite z-score and z-score values is PubChem BioAssay.

The nature of experiment [1]: small molecules captured by biotinylated probe aFSTL3 – biochemical, small-molecule microarray, fluorescence 635/667, stem cell growth factor project, primary screen (AID 1064).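 Further: measures binding of the biotinylated anti-FSTL3 antibody to printed compounds.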 The note with it: higher = more signal.
Experiment [2] can be described thus: binders from COS7 lysate, DM2A8 probe, primary screen, torsin A project, cell lysate, small-molecule microarray, fluorescence 635/667 (AID 1065). As to conditions: higher = more signal, COS7 lysate expressing mutant human TOR1A.
Experiment [3] in a line: small molecules captured by biotinylated probe aFGF2 – biochemical, small-molecule microarray, fluorescence 635/667, stem cell growth factor project, primary screen (AID 1067).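 Further: measures binding of biotinylated aFGF2 protein to printed compounds on slides; z-score merges feature fluorescence and signal-to-noise across triplicate slides.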 As to conditions: higher = more signal.
Experiment [4] is described as follows: small molecules captured by biotinylated probe aFGF10 – biochemical, small-molecule microarray, fluorescence 635/667, stem cell growth factor project, primary screen (AID 1071).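 Further: score merges 667 nm spot intensity and signal to noise from triplicate slides.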 The note with it: higher = more signal.
The target of experiment [5] is Neurogenic locus notch homolog protein 2 (Homo sapiens) (UniProt Q04721). Briefly: small molecules binding Notch2 protein – biochemical, small-molecule microarray, 635 nm fluorescence, stem cell growth factors, primary screen (AID 1073). As to conditions: higher = more signal.
The target in experiment [6] is Pro-neuregulin-1, membrane-bound isoform (Homo sapiens) (UniProt Q02297). Put plainly: small molecules binding neuregulin-1 protein – biochemical, small-molecule microarray, fluorescence 635/667, psychiatric disease protein project, primary screen (AID 1075).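 Further: score combines 667 nm spot fluorescence with signal to noise.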 As to conditions: NRG1 binding, 635 nm fluorescence, higher = more signal.
In experiment [7] the test system is Neuregulin-1 EGF-like domain. Briefly: small molecules binding NRG1 EGF domain – biochemical, small-molecule microarray, 635 nm fluorescence, primary screen (AID 1081).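 Further: binding of the protein to compounds printed on small-molecule microarray slides.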 As to conditions: higher = more signal.
The nature of experiment [8]: FRG1 expression reporter modulators in myotubes – cell-based, C2C12 myotubes, firefly/Renilla luciferase, luminescence, FRG1 inhibition for FSHD, primary screen (AID 1084). The note with it: FRG1 promoter luciferase, higher = more signal, called active from +8 up or from −8 down.
Experiment [9] is described as follows: small molecules captured by biotinylated probe aFST – biochemical, small-molecule microarray, fluorescence 635/667, stem cell growth factor project, primary screen (AID 1086).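 Further: score merges 667 nm fluorescence with signal-to-noise of each printed compound spot.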 As to conditions: higher = more signal.
The nature of experiment [10]: binders of probe aHhip on microarray, primary screen, stem cell growth factor project, biochemical, small-molecule microarray, fluorescence 635/667 (AID 1087).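 Further: score merges spot fluorescence at 667nm with spot signal to noise ratio.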 As to conditions: higher = more signal.
For experiment [11], the system named is PRMT1 (protein arginine N-methyltransferase 1). Briefly: small molecules binding arginine methyltransferase PRMT1 – biochemical, small-molecule microarray, 635 nm fluorescence, primary screen (AID 1088).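 Further: binding of Prmt1 protein to compounds spotted on small-molecule microarray slides.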 The note with it: higher = more signal.
A short description of experiment [12]: growth effects on S. cerevisiae YJM789 – YJM789 clinical isolate, OD600, 24 h, basal, primary screen (AID 1089).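 Further: growth of clinical yeast isolate S. cerevisiae YJM 789 seeded 1000 cells per well; test concentration not given here.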 The note with it: higher = more signal, called active from +8 up or from −8 down.
The nature of experiment [13]: S. pombe growth modifiers, basal conditions – strain 972, OD600, 24 h, no modulator, primary screen (AID 1090).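 Further: basal condition with compound alone and no growth modifier present; test concentration not given here.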 As to conditions: S. pombe 972 growth, higher = more signal, called active from +8 up or from −8 down.
A short description of experiment [14]: budding yeast growth modifiers under rapamycin – strain BY4716, OD600, 96 h, primary screen (AID 1091). Further: test concentration not given here. As to conditions: S. cerevisiae BY4716 + rapamycin, higher = more signal, called active from +8 up or from −8 down.
Experiment [15] has as its target Torsin-1A-interacting protein 2 (Homo sapiens) (UniProt Q8NFQ8). Briefly: small molecules binding lysate-expressed LULL1 – cell lysate, human LULL1 lysate, 635/667 nm fluorescence, primary screen (AID 1092).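 Further: probe is lysate of COS7 cells overexpressing human LULL1; score merges per-feature 667 nm fluorescence with signal-to-noise.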 The note with it: small-molecule microarray, hLULL1 lysate binding, 635 nm fluorescence; higher = more signal.
Experiment [16] can be described thus: optical density change of DRC41 E. coli – strain DRC41, OD650, 24 h, E. coli filamentation project, primary screen (AID 1093).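 Further: MC1000 strain lacking acrAB efflux and sulA so SOS filamentation is blocked; test concentration not given here.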 As to conditions: E. coli DRC41 growth, higher = more signal, called active from +8 up or from −8 down.
Experiment [17] in a line: probe aLefty2 binding to arrayed compounds – biochemical, biotinylated probe, 635/667 nm fluorescence, primary screen (AID 1094).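 Further: score merges spot fluorescence near 667 nm with spot signal-to-noise ratio.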 As to conditions: small-molecule microarray, higher = more signal.
Experiment [18] relates to Noggin (protein binding on small-molecule microarray). Put plainly: small molecules binding Noggin protein – biochemical, 635/667 nm fluorescence, primary screen (AID 1095).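 Further: score merges 667 nm feature fluorescence with signal to noise over triplicate slides.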 The note with it: 635 nm fluorescence, higher = more signal.
Experiment [19] has as its target Neurogenic locus notch homolog protein 3 (Homo sapiens) (UniProt Q9UM47). Put plainly: small molecules binding NOTCH3 protein – biochemical, 635/667 nm fluorescence, primary screen (AID 1096). As to conditions: small-molecule microarray, 635 nm fluorescence, higher = more signal.
The nature of experiment [20]: probe aEGFR binding to arrayed compounds – biochemical, biotinylated probe, 635/667 nm fluorescence, primary screen (AID 1097).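 Further: probe is a biotinylated anti-EGFR antibody binding compounds printed on slides; score combines fluorescence near 667 nm and signal to noise of each spot.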 The note with it: small-molecule microarray, higher = more signal.

Each structure is given as a SMILES string. Calls of active or inactive are those of the source.

Torsin-1A-interacting protein 2 (Homo sapiens), sequence (Q8NFQ8 whole entry, looked up): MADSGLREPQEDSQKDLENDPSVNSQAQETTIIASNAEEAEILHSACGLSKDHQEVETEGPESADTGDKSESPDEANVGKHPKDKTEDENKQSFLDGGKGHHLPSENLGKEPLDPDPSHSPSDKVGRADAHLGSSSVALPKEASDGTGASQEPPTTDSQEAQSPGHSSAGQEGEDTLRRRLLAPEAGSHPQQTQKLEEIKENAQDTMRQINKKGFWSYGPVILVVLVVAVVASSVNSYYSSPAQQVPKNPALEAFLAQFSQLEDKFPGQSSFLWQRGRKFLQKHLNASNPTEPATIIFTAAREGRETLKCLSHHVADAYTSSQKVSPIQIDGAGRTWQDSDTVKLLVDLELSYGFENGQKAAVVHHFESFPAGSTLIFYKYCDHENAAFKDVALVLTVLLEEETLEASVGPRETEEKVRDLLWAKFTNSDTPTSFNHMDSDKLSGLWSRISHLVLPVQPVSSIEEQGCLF
Neurogenic locus notch homolog protein 3 (Homo sapiens), sequence (Q9UM47 whole entry, looked up): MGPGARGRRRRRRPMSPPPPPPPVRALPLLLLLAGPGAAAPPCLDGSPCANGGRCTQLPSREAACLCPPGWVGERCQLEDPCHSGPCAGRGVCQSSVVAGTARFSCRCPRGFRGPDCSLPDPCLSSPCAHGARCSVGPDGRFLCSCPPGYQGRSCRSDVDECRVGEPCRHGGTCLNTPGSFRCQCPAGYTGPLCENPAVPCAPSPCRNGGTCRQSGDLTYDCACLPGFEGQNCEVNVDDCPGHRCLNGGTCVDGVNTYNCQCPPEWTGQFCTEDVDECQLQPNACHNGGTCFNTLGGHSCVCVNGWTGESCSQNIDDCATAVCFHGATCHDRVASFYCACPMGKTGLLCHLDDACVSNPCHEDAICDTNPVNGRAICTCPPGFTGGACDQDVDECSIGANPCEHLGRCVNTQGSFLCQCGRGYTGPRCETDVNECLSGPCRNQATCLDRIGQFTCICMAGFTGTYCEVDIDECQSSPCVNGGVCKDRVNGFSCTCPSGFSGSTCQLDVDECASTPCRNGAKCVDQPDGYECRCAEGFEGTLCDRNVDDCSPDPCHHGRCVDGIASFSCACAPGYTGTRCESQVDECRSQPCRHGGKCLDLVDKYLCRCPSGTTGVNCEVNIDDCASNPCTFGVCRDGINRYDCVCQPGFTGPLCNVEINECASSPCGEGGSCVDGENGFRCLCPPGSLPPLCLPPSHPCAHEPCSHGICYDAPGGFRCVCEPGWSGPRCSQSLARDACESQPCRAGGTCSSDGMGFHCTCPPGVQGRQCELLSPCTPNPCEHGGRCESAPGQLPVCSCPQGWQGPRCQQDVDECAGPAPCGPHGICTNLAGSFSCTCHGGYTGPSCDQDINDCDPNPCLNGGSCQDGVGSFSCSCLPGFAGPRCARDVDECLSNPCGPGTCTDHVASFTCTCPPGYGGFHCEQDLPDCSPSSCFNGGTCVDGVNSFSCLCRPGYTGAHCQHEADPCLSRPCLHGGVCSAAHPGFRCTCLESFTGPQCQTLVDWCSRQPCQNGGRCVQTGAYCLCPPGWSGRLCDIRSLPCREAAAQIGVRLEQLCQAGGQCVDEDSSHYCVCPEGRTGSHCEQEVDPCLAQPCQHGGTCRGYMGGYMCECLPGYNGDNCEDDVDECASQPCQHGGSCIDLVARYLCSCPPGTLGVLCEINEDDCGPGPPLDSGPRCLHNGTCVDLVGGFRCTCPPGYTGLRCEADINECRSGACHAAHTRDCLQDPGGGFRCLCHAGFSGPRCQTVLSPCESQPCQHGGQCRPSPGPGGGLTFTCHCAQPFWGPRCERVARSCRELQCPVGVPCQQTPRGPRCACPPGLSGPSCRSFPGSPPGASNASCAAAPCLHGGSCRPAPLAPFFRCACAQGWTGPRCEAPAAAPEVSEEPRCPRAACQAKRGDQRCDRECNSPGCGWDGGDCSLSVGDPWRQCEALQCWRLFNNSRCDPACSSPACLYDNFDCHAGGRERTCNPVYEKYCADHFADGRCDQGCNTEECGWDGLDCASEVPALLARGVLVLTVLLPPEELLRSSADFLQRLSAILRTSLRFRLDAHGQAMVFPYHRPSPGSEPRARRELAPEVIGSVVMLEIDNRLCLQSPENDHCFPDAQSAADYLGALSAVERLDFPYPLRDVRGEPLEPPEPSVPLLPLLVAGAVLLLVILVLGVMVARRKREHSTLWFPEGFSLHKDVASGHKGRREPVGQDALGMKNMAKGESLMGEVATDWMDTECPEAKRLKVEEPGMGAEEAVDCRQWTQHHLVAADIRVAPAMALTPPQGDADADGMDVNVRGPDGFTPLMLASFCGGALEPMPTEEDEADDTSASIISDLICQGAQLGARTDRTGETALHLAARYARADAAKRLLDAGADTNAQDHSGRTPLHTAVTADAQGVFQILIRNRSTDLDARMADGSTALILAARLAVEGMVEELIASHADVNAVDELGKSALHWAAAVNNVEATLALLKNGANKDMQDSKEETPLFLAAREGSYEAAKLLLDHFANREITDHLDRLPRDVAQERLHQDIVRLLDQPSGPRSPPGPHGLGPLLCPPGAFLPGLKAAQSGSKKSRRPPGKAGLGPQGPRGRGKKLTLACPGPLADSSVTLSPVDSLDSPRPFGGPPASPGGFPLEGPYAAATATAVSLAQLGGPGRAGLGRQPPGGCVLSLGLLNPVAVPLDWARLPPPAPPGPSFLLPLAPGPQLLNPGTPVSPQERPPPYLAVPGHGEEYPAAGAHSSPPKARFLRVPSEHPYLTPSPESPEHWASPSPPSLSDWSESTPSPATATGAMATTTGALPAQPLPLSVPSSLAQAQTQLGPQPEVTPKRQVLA
Pro-neuregulin-1, membrane-bound isoform (Homo sapiens), sequence (Q02297 whole entry, looked up, the tested form may be a part, canonical isoform): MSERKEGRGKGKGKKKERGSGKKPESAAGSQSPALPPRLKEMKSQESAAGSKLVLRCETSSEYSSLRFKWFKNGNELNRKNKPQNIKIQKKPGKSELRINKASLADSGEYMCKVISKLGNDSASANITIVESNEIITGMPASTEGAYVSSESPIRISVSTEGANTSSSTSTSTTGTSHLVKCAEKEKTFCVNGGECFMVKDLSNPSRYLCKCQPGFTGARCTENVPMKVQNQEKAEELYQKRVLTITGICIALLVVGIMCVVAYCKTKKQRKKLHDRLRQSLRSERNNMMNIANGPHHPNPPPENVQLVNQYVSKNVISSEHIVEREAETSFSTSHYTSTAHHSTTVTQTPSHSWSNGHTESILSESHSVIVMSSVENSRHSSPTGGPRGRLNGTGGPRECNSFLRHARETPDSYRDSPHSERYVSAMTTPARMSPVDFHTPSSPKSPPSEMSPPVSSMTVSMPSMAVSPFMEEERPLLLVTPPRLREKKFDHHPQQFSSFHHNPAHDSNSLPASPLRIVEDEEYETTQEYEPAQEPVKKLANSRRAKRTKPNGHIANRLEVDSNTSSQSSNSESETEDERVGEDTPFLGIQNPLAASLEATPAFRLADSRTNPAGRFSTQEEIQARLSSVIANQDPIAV

`Cc1cc(C)c(C(O)C2C=CC3C(=O)N(c4ccccc4)C(=O)C3N2Nc2ccc(C#N)cc2)c(C)c1` (stereo not given): the composite z-score is 0.624 in experiment [1]; 0.36 in [2]; 0.111 in experiment [3]; 0.783 in [4]; 1.58 in experiment [5]; 1.74 in experiment [6]. For the same molecule, the composite z-score worked out at 1.15 in experiment [7]; 1.73 in experiment [9]; 0.167 in [10]; 1.12 in experiment [11]; 3.52 in experiment [15]; 0.512 in experiment [17]. Moreover, the composite z-score in [18] was -0.0482; in experiment [19], 1.05; in experiment [20], 0.0905. In addition, the z-score in experiment [8] was -1.08 (inactive); in [12] it was 0.674 (inactive); in experiment [13], 0.788 (inactive); in experiment [14], 2.16 (inactive); in [16] it was 0.111 (inactive).

`CCCCCN1CC=CC23O[C@@H]4/C=C\CCCOC(=O)C4[C@H]2C(=O)N(CCCCCCO)[C@@H]3C1=O` (stereo not given in full): the composite z-score in experiment [1] is -0.19; in experiment [2], 0.109; in experiment [3] it was -0.103; in experiment [4] it was -0.525; in experiment [5] it was -0.774; in experiment [6], 0.729. The composite z-score in [7] is 1.28; in experiment [9] it was -0.645; in experiment [10] it was -0.37; in experiment [11] it was -0.0832; in [15], 3.32; in experiment [17], -0.147. The composite z-score in experiment [18] was -0.471; in experiment [19] it was -0.0559; in experiment [20], 0.0538. The z-score was -1.19 (inactive) in [8]; -3.85 (inactive) in experiment [12]; -2.83 (inactive) in experiment [13]; -2.64 (inactive) in experiment [14]; 1.61 (inactive) in [16].

Consider `CC=CC(O)C1C=CC2C(=O)N(c3ccccc3)C(=O)C2N1Nc1ccc(C(C)C)cc1` (stereo not given), for which the composite z-score was found to be 0.0035 in experiment [1]; 0.238 in experiment [2]; 0.125 in experiment [3]; 0.771 in experiment [4]; 1.65 in experiment [5]; 1.52 in experiment [6]. The composite z-score in [7] is 1.26; in experiment [9] it was 1.16; in experiment [10], -0.0024; in experiment [11], 1.53; in [15], 3.13; in experiment [17], 0.183. The composite z-score turned out to be 0.321 in [18], 1.05 in [19] and 0.14 in experiment [20]. The z-score in experiment [8] was 0.715 (inactive); in [12], 0.842 (inactive); in experiment [13] it was 0.877 (inactive); in [14] it was 1.06 (inactive); in experiment [16], -1.71 (inactive).

Regarding `CC(C)C[C@@H]1NC(=O)[C@@H]2C[C@H](C(=O)NCCCCCC[N+](C)(C)C)[C@H](c3ccc(O)cc3)N2C1=O`, the composite z-score in [1] is -0.0515; in experiment [2] it was 0.349; in experiment [3] it was -0.112; in [4] it was 0.154; in experiment [5] it was -0.344; in experiment [6], 1.57. Besides, the composite z-score in [7] was 1.46; in experiment [9] it was 0.0819; in [10], -0.271; in experiment [11], 1.56; in [15], 3.21; in [17] it was -0.0437. Moreover, the composite z-score in [18] was 0.857; in experiment [19], 0.873; in experiment [20], -0.176. In addition, the z-score in experiment [8] was 1.97 (inactive); in experiment [12], 0.633 (inactive); in experiment [13], 0.904 (inactive); in [14], 0.445 (inactive); in experiment [16] it was 0.266 (inactive).

On to `C=C[C@@H](COC(C)=O)N(Cc1ccc([N+](=O)[O-])cc1)S(=O)(=O)c1ccc(Br)cc1`, for which the composite z-score is 0.381 in experiment [1]; -0.339 in [2]; 0.0258 in [3]; 0.642 in [4]; 1.1 in [5]; 0.668 in [6]. The composite z-score is 1.12 in [7]; 0.804 in [9]; -0.21 in [10]; 0.876 in experiment [11]; 1.25 in experiment [15]; 0.157 in experiment [17]. For the same molecule, the composite z-score in experiment [18] was -0.0608; in [19] it was 0.733; in [20], 0.158. The z-score in [8] was -1.5 (inactive); in [12], -0.0928 (inactive); in [13] it was -1.26 (inactive); in [14] it was 3.93 (inactive); in experiment [16] it was 2.1 (inactive).
